The panel holds about 79,000 compounds, 15% with a hit somewhere; the sample as a whole holds those more often. The source made the active and inactive calls. Cut-off read from the data, not from the text of the source: active = growth inhibition above about 70%; inactive = the rest.
Experiments:
[1] = NCI Yeast Anticancer Drug Screen. Data for the rad50 strain (AID 155);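 note: 0% = growth of vehicle-only cultures of the same strain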; conditions: S. cerevisiae rad50 strain growth inhibition, active compounds read high
How it was run: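 Yeast carrying a defined DNA repair defect were exposed to test compounds, and growth was compared with vehicle-treated controls to give percent inhibition.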

[2] = NCI Yeast Anticancer Drug Screen. Data for the mec2-1 strain (AID 157); conditions: S. cerevisiae mec2-1 strain, active compounds read high
How it was run: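 Strain: mec2-1 (DNA repair/cell cycle alteration). Compound exposure, then growth measured; inhibition expressed relative to vehicle.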

[3] = NCI Yeast Anticancer Drug Screen. Data for the sgs1 mgt1 strain (AID 161);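 note: 0% = growth of cultures given vehicle only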; conditions: S. cerevisiae sgs1 mgt1 strain, active compounds read high
How it was run: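 Genetically altered yeast, compound exposure, growth inhibition relative to vehicle.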

[4] = NCI Yeast Anticancer Drug Screen. Data for the cln2 rad14 strain (AID 165);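 note: 0% = growth equal to vehicle treated cultures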; conditions: S. cerevisiae cln2 rad14 strain, active compounds read high
How it was run: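 Compounds are applied to the cln2 rad14 yeast strain, and growth is then compared with that of vehicle-treated cultures to give inhibition.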

[5] = NCI Yeast Anticancer Drug Screen. Data for the bub3 strain (AID 167); conditions: S. cerevisiae bub3 mutant strain, active compounds read high
How it was run: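 Compounds were applied to a genetically altered yeast strain carrying a cell-cycle control defect. Growth inhibition was scored against vehicle-treated controls.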

[6] = NCI Yeast Anticancer Drug Screen. Data for the mlh1 rad18 strain (AID 175); conditions: S. cerevisiae mlh1 rad18 strain growth inhibition, active compounds read high
How it was run: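 Read-out is yeast growth inhibition, calculated against vehicle-only controls. The compound was applied to a strain engineered with DNA damage repair alterations.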

[7] = at 5.0 µM (retest, dose inferred, filed as 0.5)
[8] = at 50.0 µM (retest, dose inferred, filed as 5.0)

Measured: growth inhibition

CSc1nnc(CCC(=O)Nc2c(C)cccc2C(C)(C)C)o1
inactive: [1]; [7] -5% | [1]; [8] 1% | [1]; at 50.0 µM -2.5% | [2]; [7] 1% | [2]; [8] 4% | [2]; at 50.0 µM 27.8% | [3]; [7] -14% | [3]; [8] 25% | [3]; at 50.0 µM 10.9% | [4]; [7] 4% | [4]; [8] 7% | [4]; at 50.0 µM 49.6% | [5]; [7] 7% | [5]; [8] 7% | [5]; at 50.0 µM 0.65% | [6]; [7] -9% | [6]; [8] -3% | [6]; at 50.0 µM 1.65%

CC(C)C1=CC(=O)C(C)(C2C(O)CC3(C)C4CC=C5C(CCC(O)C5(C)C)C4(C)C(=O)CC23C)O1 (configuration not stated)
active: [1]; [8] 80% | [1]; at 50.0 µM 73.2% | [2]; [7] 78% | [2]; [8] 87% | [2]; at 50.0 µM 74.5% | [3]; [8] 74% | [4]; [8] 83% | [4]; at 50.0 µM 75% | [5]; [7] 78% | [5]; [8] 86% | [6]; [7] 85% | [6]; [8] 89%
inactive: [1]; [7] 65% | [3]; [7] 64% | [3]; at 50.0 µM 68.8% | [4]; [7] 54% | [5]; at 50.0 µM 62.2% | [6]; at 50.0 µM 69.4%

Cc1ccc2c(c1)-c1cc(C)ccc1C2(O)c1ccccc1
active: [1]; [8] 83% | [1]; at 50.0 µM 99% | [2]; at 50.0 µM 97.9% | [3]; [8] 89% | [3]; at 50.0 µM 93.7% | [4]; [8] 79% | [4]; at 50.0 µM 97.2% | [5]; [8] 95% | [5]; at 50.0 µM 96.7% | [6]; [8] 95% | [6]; at 50.0 µM 99.2%
inactive: [1]; [7] 3% | [2]; [7] 14% | [2]; [8] 66% | [3]; [7] 6% | [4]; [7] -7% | [5]; [7] 3% | [6]; [7] -6%

CC1OC(CC(=O)O)Cc2c1c(O)c1c(O)cc(-c3cc(=O)c4c(=O)c5c(c(=O)c=4c3=O)CC(CC(=O)O)OC5C)c(O)c1c2O (configuration not stated)
inactive: [1]; [7] -3% | [1]; [8] 6% | [1]; at 50.0 µM -7.4% | [2]; [7] 3% | [2]; [8] 2% | [2]; at 50.0 µM 7.35% | [3]; [7] -1% | [3]; [8] 2% | [3]; at 50.0 µM 54.4% | [4]; [7] 1% | [4]; [8] 29% | [4]; at 50.0 µM -24.4% | [5]; [7] 22% | [5]; [8] 14% | [5]; at 50.0 µM 11.3% | [6]; [7] 0% | [6]; [8] 2% | [6]; at 50.0 µM 15.7%

CSC(=S)NN=C(c1ccccc1)c1ccccc1
active: [1]; [8] 97% | [2]; [8] 99% | [3]; [8] 99% | [4]; [8] 91% | [5]; [8] 98% | [5]; at 50.0 µM 86.2% | [6]; [8] 99% | [6]; at 50.0 µM 81.8%
inactive: [1]; [7] 9% | [1]; at 50.0 µM 55.6% | [2]; [7] 13% | [2]; at 50.0 µM 39.4% | [3]; [7] 18% | [3]; at 50.0 µM 69.8% | [4]; [7] 7% | [4]; at 50.0 µM 53.9% | [5]; [7] 0% | [6]; [7] 16%

CCCCP(CCCC)(CCCC)=C(C(=O)OC)C(C(=O)OC)=C1SC(C(=O)OC)=C(C(=O)OC)S1
inactive: [1]; [7] 18% | [1]; [8] 39% | [1]; at 50.0 µM -4.9% | [2]; [7] 4% | [2]; [8] 16% | [2]; at 50.0 µM 10.3% | [3]; [7] 63% | [3]; [8] 26% | [3]; at 50.0 µM -9.3% | [4]; [7] 47% | [4]; [8] 38% | [4]; at 50.0 µM 13.1% | [5]; [8] 47% | [5]; at 50.0 µM -7.6% | [6]; [7] 23% | [6]; [8] 51% | [6]; at 50.0 µM 4.8%
active: [5]; [7] 79%

NC(=O)C1CCCN1C(=O)C1CCCN(Cc2cc(CN3CCCC(C(=O)N4CCCC4C(N)=O)C3)cc(CN3CCCC(C(=O)N4CCCC4C(N)=O)C3)c2)C1 (configuration not stated)
active: [1]; at 50.0 µM 78.1%
inactive: [1]; [7] 2% | [1]; [8] 9% | [2]; [7] -5% | [2]; [8] -21% | [2]; at 50.0 µM 40.7% | [3]; [7] -1% | [3]; [8] -8% | [3]; at 50.0 µM 59.5% | [4]; [7] -2% | [4]; [8] 3% | [4]; at 50.0 µM 16.9% | [5]; [7] -23% | [5]; [8] 2% | [5]; at 50.0 µM 48.8% | [6]; [7] -7% | [6]; [8] -1% | [6]; at 50.0 µM 28.6%

S=c1ncc2c([nH]1)C1c3ccccc3C2c2ccccc21
active: [1]; [8] 98% | [1]; at 50.0 µM 86% | [2]; [8] 98% | [2]; at 50.0 µM 92% | [3]; [8] 98% | [3]; at 50.0 µM 90.1% | [4]; [8] 99% | [4]; at 50.0 µM 88% | [5]; [8] 98% | [5]; at 50.0 µM 92.4% | [6]; [8] 98% | [6]; at 50.0 µM 90.5%
inactive: [1]; [7] -9% | [2]; [7] -6% | [3]; [7] 2% | [4]; [7] 27% | [5]; [7] 16% | [6]; [7] -1%

COC(=O)/N=C/CCC(O)NC(=O)OC (configuration not stated)
inactive: [1]; [7] 1% | [1]; [8] 1% | [1]; at 50.0 µM 40.3% | [2]; [7] -20% | [2]; [8] 2% | [2]; at 50.0 µM 1.85% | [3]; [7] 2% | [3]; [8] -2% | [3]; at 50.0 µM -3.15% | [4]; [7] -1% | [4]; [8] 3% | [4]; at 50.0 µM 46.5% | [5]; [7] -2% | [5]; [8] -3% | [5]; at 50.0 µM -18.8% | [6]; [7] -9% | [6]; [8] 4% | [6]; at 50.0 µM 11.7%

— PubChem BioAssay (NCI)
